# Source: PubChem (National Center for Advancing Translational Sciences (NCATS))
# Only some compounds are listed: those with a hit (about 21% of all), similar ones and a draw of the others.
# Shiga inhibitor: inhibitors of Shiga toxin in Vero cells | Vero cells, Shiga toxin protein synthesis inhibition reporter | 9.2% of 290,000 active | inhibition, % at 38.7 µM | AID 2315; in the data active = inhibition mostly above about 28%, no sharp cut-off; inactive = mostly below about 43%; note: 0% is about no effect
# SARS PLP yeast: SARS-CoV PLP inhibition in yeast; S. cerevisiae expressing SARS-CoV PLpro, growth rescue; AID 485353; 0.19% of 330,000 active; Potency, µM (highest dose often 32.9 µM), for inactives: top-dose activity, positive = growth rescue, usual class: activators; calls by dose curve; note: potency is the fitted concentration of half-maximal effect; 0% is about no effect; nearly all actives have a fitted effect of over 55% in size
# Pf growth 48h: inhibits P. falciparum growth in the first generation, 48 h. 5.9% of 310,000 active. Potency, µM (top dose mostly 28.7 µM), for the others: at the top dose activity change, negative = inhibition, most hits filed as inhibitors. P. falciparum luciferase growth in erythrocytes, 48 h; note: potency is the fitted concentration of half-maximal effect; % is set by controls: 0 for no effect and ±100 for the full control effect
#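 Luciferase-expressing P. falciparum in infected erythrocytes (2% hematocrit, 0.1% parasitemia final) in RPMI 1640/0.5% Albumax were exposed to compound for 48 hours at 37 C, 5% CO2; growth read as luminescence.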
# Pf growth 96h: P. falciparum growth inhibition at 96 hour, primary screen for plastid delayed-death inhibitors; P. falciparum luciferase reporter growth, 96 h; Potency, µM (highest dose often 28.7 µM), for inactives: top-dose activity change, negative = inhibition, actives largely listed as inhibitors; 6.9% of 320,000 active; note: potency is the fitted concentration of half-maximal effect; % is set by controls: 0 for no effect and ±100 for the full control effect
#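 Parasite growth measured via integrated firefly luciferase reporter in P. falciparum. Infected erythrocytes at 2% hematocrit, 0.05% parasitemia final were treated 96 hours at 37 C under 5% CO2, and luminescence was read.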
# NS1 inh: inhibitors of influenza NS1 protein function | Potency, µM (top dose mostly 46.1 µM), for the others: at the top dose activity, positive = more growth | 0.4% of 270,000 active; calls by dose curve; note: potency is the fitted concentration of half-maximal effect; actives are rising curves; nearly all actives have a fitted effect of over 50% in size
#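 Read-out: OD600 growth recovery of NS1-expressing budding yeast. Cells grown overnight at 30C in -URA glucose medium, washed, resuspended and diluted 1:100 in 2% galactose assay medium, pH 6.0. Same strain lacking NS1 served as positive control.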
# CHX counter: counter-screen for Shiga toxin inhibitors: cycloheximide protein synthesis inhibition; max response, %; 12% of 300,000 active; cell reporter, cycloheximide protein synthesis inhibition counterscreen; AID 2314; in the data active = max response mostly above about 13%, no sharp cut-off; inactive = mostly below about 14%; note: read at 38.3 µM for the half of the compounds with a filed dose; 0% is about no effect
# * marks the source's active call; other numbers are inactive results; i = inactive; ? = inconclusive; / = no result given. Unless noted, calls come from the whole dose curve; as a rule, active = well fitted inhibition curve with a large enough effect; inconclusive = small, poorly fitted or top-dose-only effect, or another doubt; inactive = no such curve, though single readings can be large or run the other way.
SMILES,Shiga inhibitor,SARS PLP yeast,Pf growth 48h,Pf growth 96h,NS1 inh,CHX counter
CN(Cc1ccc(Cl)cc1)C(=O)CNC(=O)C12CC3CC(CC(C3)C1)C2,/,-0.8%,9.28µM*,10.4µM*,/,/
CCOC(=O)c1nc2ccccc2c(=O)[nH]1,54.3*,-4.5%,51.1%,44.5%,-2.8%,36.6*
CSc1nnc(-c2ccccc2Cl)o1,87.7*,-1.8%,/,-13.0%,-7.9%,29.5*
O=C(CCN1C(=O)C2CCCCC2C1=O)N1CCN(S(=O)(=O)c2ccccc2)CC1 (stereo not drawn),/,6.4%,?,-12.4%,/,/
O=C(c1n[nH]c2ccccc12)N1CCN(S(=O)(=O)c2ccc3ccccc3c2)CC1,-5.7,-16.4%,?,149.8%,-26.4%,3.8
O=C(N/N=C(\Cc1ncc[nH]1)c1ccccc1)c1ccccc1,-6.1,-1.9%,18.9%,?,/,-1.5
COc1ccc(-c2cc([C@H](O)C3CCCCN3)c3ccccc3n2)cc1 (stereo partly drawn),/,/,/,/,7.7%,/
COc1ccccc1-c1noc(CCC(=O)Nc2cccc(C)c2)n1,31.2,8.5%,1.1%,4.3%,-52.0%,11.2
COc1ccc(C(=O)N[C@H](C(=O)Nc2ccc(OC)nc2)C(C)C)cc1,23.2,6.8%,31.9%,/,-1.1%,15.1*
N#CCCN(C(=O)COC(=O)c1ccc2c(=O)n3c(nc2c1)CCC3)c1ccc(F)cc1,5.5,-2.9%,-15.0%,26.1%,6.8%,0.3
COc1ccc(-c2[nH]c(-c3cccc(OC)c3)nc2SCC(=O)NC2CCCC2)cc1,-7.5,0.7%,-20.4%,3.29µM*,/,-1.5
Cc1ccc(NC(=O)CN(c2ccccc2)S(=O)(=O)N(C)C)cc1,2.7,15.8%,1.8%,2.3%,4.2%,-4.9
Cc1ccc(C(C)C)c(OCC(=O)Nc2ccc3c(c2)nc(CN2CCCC2)n3C)c1,12.8,0.7%,/,13.1µM*,5.9%,4.9
CCc1ccc(OC(C)c2nnc(SCC(=O)Nc3ncccc3C)n2C)cc1 (stereo not drawn),-3.4,19.4%,8.9%,-11.7%,-11.5%,-0.1
Cc1cccc(C(=O)Nc2ccc(C(=O)/C=C/c3cccnc3)cc2)c1,-3.5,3.7%,-13.5%,3.6%,-26.2%,23.7*
CSc1ccccc1OCc1cc(C(=O)N2CCN(c3ncccn3)CC2)no1,-20.1,2.8%,?,?,9.0%,-0.4
O=C(CSc1n[nH]c(-c2ccccc2F)n1)Nc1cc(F)ccc1F,/,5.6%,20.1%,?,/,/
COC(=O)C1=C(c2ccc(OCc3ccccc3)cc2)C[C@@H]2CC[C@H]1N2C(=O)NCCCc1ccccc1,/,-4.8%,?,?,/,/
COC(=O)c1cnn(-c2ccc(C)c(C)c2)c1-n1cccc1,28.8,-3.5%,/,/,-47.7%,20.2*
CCOc1cc2c3c(c1)C(C)CC(C)(C)N3C(=O)C2=O (stereo not drawn),-19.5,-6.8%,?,0.828µM*,0.2%,-0.8
O=C(Nc1ccncc1)c1ccc2c(c1)C(=O)N(C1CCCCC1)C2=O,20.6,1.2%,/,?,-0.4%,-3.5
Cc1nc(CSc2ccc(Cl)cc2)cs1,111.1*,-0.4%,/,26.8%,-2.4%,35.5*
COc1ccc(OC2CCN(S(=O)(=O)c3cccc(F)c3)CC2)cc1,81.2*,-3.6%,12.5%,-8.8%,1.1%,36.5*
CN1CCN(CCC(=O)N/N=C/c2ccccc2F)CC1,-4.0,6.8%,4.6%,17.6%,11.8%,-1.9
CCc1cc(C(=O)N2CCCC(CNC(=O)c3ccc(-c4ccccc4)cc3)C2)no1 (stereo not drawn),14.8,-1.0%,-8.2%,?,-4.0%,13.8*
SMILES,Shiga inhibitor,SARS PLP yeast,Pf growth 48h,Pf growth 96h,NS1 inh,CHX counter
COc1ccc(CCNC(=O)C(=O)NCC2CCCN2S(=O)(=O)c2ccccc2)cc1 (stereo not drawn),/,1.1%,-38.1%,11.7µM*,/,/
COc1ccc(NC(=O)CN2CCC(C(N)=O)(N3CCCCC3)CC2)c(OC)c1,-1.8,0.9%,-23.6%,0.0%,3.6%,-1.3
COc1cccc(NC(=S)N2CCn3cccc3C2c2cccnc2)c1 (stereo not drawn),33.2*,5.1%,?,-14.1%,1.8%,6.4
O=C(N=Nc1c(O)[nH]c2ccccc12)c1ccc2c(c1)OCO2,33.3,-4.9%,452.3%,44.1%,/,26.7*
CCOc1ccccc1C(=O)Nc1cc(OC)ccc1OC,-8.8,-8.7%,-29.6%,?,-63.1%,-2.9
COc1ccccc1Nc1nc(N)nc(CCl)n1,38.5*,-0.9%,?,-10.2%,6.2%,20.8*
CCOc1ccc(-c2nc(CSCC(=O)NCC3CCCO3)c(C)o2)cc1 (stereo not drawn),25.8,2.7%,42.9%,13.1µM*,-22.6%,19.4
COc1cccc(CC2(CO)CCCN(Cc3c(C)cc(C)cc3-n3cccn3)C2)c1 (stereo not drawn),-11.5,-0.8%,?,?,-6.8%,1.2
O=C(O)C1C2CCC(C2)C1C(=O)N1CCCC1 (stereo not drawn),-5.4,-7.2%,14.1%,-5.0%,10.3%,1.3
CCCc1cc(C(=O)Nc2cc(OC)c(Cl)cc2OC)no1,11.6,-3.4%,/,55.1%,-33.7%,-3.4
CCc1ccc(NC(=O)Nc2cccc(OC)c2)cc1,105.2*,-1.2%,104.2%,24.3%,/,25.9*
O=C(Nc1ccc(NC(=O)c2cccs2)cc1)c1cccnc1,-2.4,0.1%,6.9%,20.4%,/,2.3
Oc1ccc(/C=N/N=C(c2ccccc2)c2ccccc2)c(O)c1O,26.6,-3.9%,?,?,-3.9%,17.5*
COc1ccc(-c2noc(CNC(=O)CCN3C(=O)[C@H]4CC=CC[C@H]4C3=O)n2)cc1,-2.4,16.8%,-9.0%,11.7µM*,-7.0%,8.9
COc1cc(Cl)cc(/C=C/c2ccc3cccc(O)c3n2)c1OC,10.7,1.0%,/,4.5%,0.1%,5.5
CCN(CC)S(=O)(=O)c1ccc(N2CCN(CCO)CC2)nc1,8.7,25.6%,-1.6%,3.8%,-3.7%,0.4
COC(=O)N/N=C\C=C\c1ccc2c(c1)OCO2,-7.8,-2.6%,-5.5%,38.1%,-1.1%,-2.2
COc1ccc(C2C(C(C)=O)=C(C)N=c3s/c(=C/c4ccc5c(c4)OCO5)c(=O)n32)cc1 (stereo not drawn),21.7,-7.0%,13.1µM*,?,-7.4%,2.9
CCN(CC)S(=O)(=O)c1ccc(N2CCOCC2)c(NC(=O)C2CC2)c1,/,1.5%,?,?,/,/
COc1ccccc1[C@@]1(C)ON(c2ccccc2C(F)(F)F)C1=O,/,-2.5%,1.47µM*,1.04µM*,/,/
O=C(Cc1ccc(Nc2nc3ccc(Br)cc3[nH]2)cc1)NCCc1cccs1,19.2,-1.5%,1.85µM*,3.29µM*,1.2%,15.5*
CCc1ccc(NC(=O)[C@H](C)NC(=O)C2CCN(C(=O)[C@@H](N)C(C)C)CC2)cc1,-2.3,-0.1%,-12.3%,18.3%,7.9%,-0.8
